Several values for one entry are separate records, joined by “and”; a condition that tells them apart may be missing. Identical values can stand only once. More than one record can exist for a structure, and the calls need not agree. Activity calls are given as the source filed them. How the source made its calls: active means hit-call score of the fitted dose curve at least 0.9, where 1 is the maximum; inactive means score below 0.9.
Assays:
[1] = read-out: Intercellular Adhesion Molecule 1 (ICAM1), ICAM1 (gene 3383); test: BSK_BF4T_ICAM1: BioMAP Diversity Plus: BF4T Assay for Intercellular Adhesion Molecule 1 (ICAM1) Biomarker Activity (AID 2284260); settings: primary human bronchial epithelial cells with fibroblasts
Procedure, shortened: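 ICAM-1 levels measured by ELISA after 24 h chemical treatment of bronchial epithelial cell/dermal fibroblast co-cultures, read against DMSO baseline. Overt cytotoxicity checked in parallel cultures by sulforhodamine B staining.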

[2] = read-out: Interleukin-8 (IL8), CXCL8 (gene 3576); test: BSK_MyoF_IL8: BioMAP Diversity Plus: MyoF Assay for Interleukin-8 (IL8) Biomarker Activity (AID 2284261); settings: primary human lung fibroblasts
Procedure, shortened: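 Lung fibroblasts (human primary) → chemical exposure → 24 h → IL-8 measured by ELISA. Signal increase scored versus DMSO control.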

[3] = read-out: Interleukin-1 alpha (IL1a), IL1A (gene 3552); test: BSK_BF4T_IL1a: BioMAP Diversity Plus: BF4T Assay for Interleukin-1 alpha (IL1a) Biomarker Activity (AID 2284264); settings: primary human bronchial epithelial cells with fibroblasts
Procedure, shortened: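 ELISA read-out of IL-1α from bronchial epithelial cell/dermal fibroblast co-cultures 24 h after compound addition. Increases scored against DMSO negative control. Cytotoxicity monitored by sulforhodamine B staining of parallel cultures.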

[4] = read-out: Decorin, DCN (gene 1634); test: BSK_MyoF_Decorin: BioMAP Diversity Plus: MyoF Assay for Decorin Biomarker Activity (AID 2284265); settings: primary human lung fibroblasts
Procedure, shortened: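 ELISA readout of decorin, 24 h post-dosing; primary human lung fibroblast (MyoF) culture; gain-of-signal fit vs DMSO baseline.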

[5] = read-out: KRT18 (gene 3875); test: BSK_BF4T_Keratin818: BioMAP Diversity Plus: BF4T Assay for Keratin 818 Biomarker Activity (AID 2284266); settings: primary human bronchial epithelial cells with fibroblasts
Procedure, shortened: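 Keratin 8/18 levels quantified by ELISA after 24 h chemical treatment of bronchial epithelial cell/dermal fibroblast co-cultures, fitted in positive direction relative to DMSO. Parallel SRB staining tracks overt cytotoxicity.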

[6] = BSK_MyoF_SRB: Viability Assessment in the BioMAP Diversity Plus: MyoF Assay (AID 2284267); settings: primary human lung fibroblasts;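 further: total protein by SRB absorbance in parallel cultures as cytotoxicity measure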
Procedure, shortened: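 Lung fibroblast cultures, 24 h post-dose; fix 10% TCA, stain 0.1% SRB, read 560 nm. Signal = total protein as cytotoxicity measure; fitted relative to DMSO negative control.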

[7] = read-out: Matrix Metallopeptidase 1 (MMP1), MMP1 (gene 4312); test: BSK_MyoF_MMP1: BioMAP Diversity Plus: MyoF Assay for Matrix Metallopeptidase 1 (MMP1) Biomarker Activity (AID 2284268); settings: primary human lung fibroblasts
Procedure, shortened: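 Cells: human lung fibroblasts. Exposure: 24 h chemical dosing. Detection: ELISA for MMP1. Analysis: upward fitting against DMSO negative control.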

[8] = read-out: Matrix Metallopeptidase 1 (MMP1), MMP1 (gene 4312); test: BSK_BF4T_MMP1: BioMAP Diversity Plus: BF4T Assay for Matrix Metallopeptidase 1 (MMP1) Biomarker Activity (AID 2284270); settings: primary human bronchial epithelial cells with fibroblasts
Procedure, shortened: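 MMP-1 quantified by ELISA in primary human bronchial epithelial/dermal fibroblast co-cultures, 24 hours post-dosing, with DMSO as baseline; parallel sulforhodamine B staining (560 nm) tracks overt cytotoxicity.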

[9] = read-out: Matrix Metallopeptidase 3 (MMP3), MMP3 (gene 4314); test: BSK_BF4T_MMP3: BioMAP Diversity Plus: BF4T Assay for Matrix Metallopeptidase 3 (MMP3) Biomarker Activity (AID 2284271); settings: primary human bronchial epithelial cells with fibroblasts
Procedure, shortened: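 MMP-3 level read by ELISA after 24 h chemical exposure of bronchial epithelial cell/dermal fibroblast co-cultures, fitted upward relative to DMSO. Parallel cultures stained with 0.1% SRB after TCA fixation gauge overt cytotoxicity.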

[10] = read-out: Tissue plasminogen activator (tPA), PLAT (gene 5327); test: BSK_BF4T_tPA: BioMAP Diversity Plus: BF4T Assay for Tissue plasminogen activator (tPA) Biomarker Activity (AID 2284272); settings: primary human bronchial epithelial cells with fibroblasts
Procedure, shortened: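 tPA level quantified by ELISA at 24 h post-treatment in bronchial epithelial/dermal fibroblast co-cultures, gain of signal scored against DMSO baseline. Parallel cultures stained with 0.1% SRB (560 nm) to flag overt cytotoxicity.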

[11] = read-out: Plasminogen Activator Inhibitor-1 (PAI1), SERPINE1 (gene 5054); test: BSK_BF4T_PAI1: BioMAP Diversity Plus: BF4T Assay for Plasminogen Activator Inhibitor-1 (PAI1) Biomarker Activity (AID 2284273); settings: primary human bronchial epithelial cells with fibroblasts
Procedure, shortened: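 PAI-1 levels quantified by ELISA 24 h post-dosing in bronchial epithelial cell plus dermal fibroblast cultures. Signal gain referenced to DMSO baseline. Sulforhodamine B total-protein staining of parallel wells checked cytotoxicity.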

[12] = BSK_BF4T_SRB: Viability Assessment in the BioMAP Diversity Plus: BF4T Assay (AID 2284274); settings: primary human bronchial epithelial cells with fibroblasts
Procedure, shortened: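 Cytotoxicity measured as total protein: cells fixed with 10% TCA, stained with 0.1% SRB, read at 560 nm. Bronchial epithelial/dermal fibroblast co-culture, 24 h after dosing, with positive-direction fitting relative to DMSO.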

[13] = read-out: urokinase Plasminogen Activator (uPA), PLAU (gene 5328); test: BSK_BF4T_uPA: BioMAP Diversity Plus: BF4T Assay for urokinase Plasminogen Activator (uPA) Biomarker Activity (AID 2284275); settings: primary human bronchial epithelial cells with fibroblasts
Procedure, shortened: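 uPA levels measured by ELISA at 24 hours in BF4T cultures (bronchial epithelial cells plus dermal fibroblasts) and compared with DMSO; cytotoxicity tracked in parallel cultures by sulforhodamine B staining.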

[14] = read-out: Matrix Metallopeptidase 9 (MMP9), MMP9 (gene 4318); test: BSK_BF4T_MMP9: BioMAP Diversity Plus: BF4T Assay for Matrix Metallopeptidase 9 (MMP9) Biomarker Activity (AID 2284276); settings: primary human bronchial epithelial cells with fibroblasts
Procedure, shortened: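 MMP-9 levels were measured by ELISA after 24 h exposure of bronchial epithelial cell/dermal fibroblast co-cultures, with DMSO as baseline. Parallel cultures were stained with 0.1% SRB after TCA fixation, read at 560 nm, to flag overt cytotoxicity.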

[15] = read-out: Interleukin-8 (IL8), CXCL8 (gene 3576); test: BSK_IMphg_IL8: BioMAP Diversity Plus: IMphg Assay for Interleukin-8 (IL8) Biomarker Activity (AID 2284277); settings: primary human endothelial cells with macrophages
Procedure, shortened: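 IL-8 levels were measured by ELISA 24 h after dosing in primary human venular endothelial cell–macrophage cultures, referenced to DMSO; parallel SRB staining monitored overt cytotoxicity.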

[16] = read-out: Intercellular Adhesion Molecule 1 (ICAM1), ICAM1 (gene 3383); test: BSK_BE3C_ICAM1: BioMAP Diversity Plus: BE3C Assay for Intercellular Adhesion Molecule 1 (ICAM1) Biomarker Activity (AID 2284278); settings: primary human bronchial epithelial cells;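 on outcome: cell-surface ICAM-1 protein level quantified by ELISA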
Procedure, shortened: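 ELISA read-out of ICAM-1 on human lung bronchial epithelial primary cells, 24 h post-dosing; positive-direction curve fit, DMSO = baseline. SRB total-protein staining of parallel cultures flagged overt cytotoxicity.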

[17] = read-out: Interferon-inducible T-cell alpha chemoattractant (ITAC), CXCL11 (gene 6373); test: BSK_BE3C_ITAC: BioMAP Diversity Plus: BE3C Assay for Interferon-inducible T-cell alpha chemoattractant (ITAC) Biomarker Activity (AID 2284279); settings: primary human bronchial epithelial cells
Procedure, shortened: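 The assay measures I-TAC levels by ELISA in human primary bronchial epithelial cell cultures 24 hours after chemical treatment. Values reflect signal increase over the DMSO baseline.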

[18] = read-out: TIMP metallopeptidase inhibitor 1 (TIMP1), TIMP1 (gene 7076); test: BSK_MyoF_TIMP1: BioMAP Diversity Plus: MyoF Assay for TIMP metallopeptidase inhibitor 1 (TIMP1) Biomarker Activity (AID 2284269); settings: primary human lung fibroblasts
Procedure, shortened: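 TIMP-1 levels were determined by ELISA in human lung fibroblasts treated for 24 h. DMSO served as negative control and baseline for upward curve fitting.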

[19] = read-out: CD90, THY1 (gene 7070); test: BSK_BF4T_CD90: BioMAP Diversity Plus: BF4T Assay for CD90 Biomarker Activity (AID 2284262); settings: primary human bronchial epithelial cells with fibroblasts
Procedure, shortened: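 CD90 levels by ELISA after 24 h treatment of human bronchial epithelial cell/dermal fibroblast cultures, analysed versus DMSO. Overt cytotoxicity checked in parallel cultures by sulforhodamine B staining.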

For `O=C(O)C(F)(F)C(F)(F)C(F)(F)C(F)(F)C(F)(F)C(F)(F)C(F)(F)C(F)(F)Cl`, the AC50 [1] was 41.4 µM (active) and 40 µM (active), the outcome [2] was “inactive” and the AC50 [3] was 45.2 µM (active) and 44 µM (active). For the same molecule, the AC50 [4] was 21.3 µM (active), the outcome [4] was “inactive” and the AC50 [5] was 45 µM (active) and 49.7 µM (active). For the same molecule, the AC50 [6] was 30.9 µM (active) and 35.5 µM (active), the AC50 [7] was 51.5 µM (active) and the outcome [7] was “inactive”. For the same molecule, the AC50 [8] was 48.7 µM (active) and 55 µM (active), the AC50 [9] was 52.7 µM (active) and 55.1 µM (active) and the AC50 [10] was 10.7 µM (active) and 5.95 µM (active). The AC50 [11] was 44.8 µM (active) and 42.7 µM (active), the AC50 [12] was 36.9 µM (active) and 39.9 µM (active) and the AC50 [13] was 45.3 µM (active) and 46.1 µM (active). The AC50 [14] was 37.1 µM (active) and 30 µM (active), the outcome [15] was “inactive” and the AC50 [16] was 45.1 µM (active) and 45.8 µM (active). For the same molecule, the AC50 [17] was 40.8 µM (active) and 23.3 µM (active).

In the case of `C=CC(=O)OCC(F)(F)C(F)(F)C(F)(F)C(F)(F)COC(=O)C=C`, the AC50 [1] is reported as 9.07 µM (active) and 16.9 µM (active), the AC50 [2] is reported as 19.5 µM (active) and 13.8 µM (active) and the AC50 [3] is reported as 30 µM (active) and 46.8 µM (active). The AC50 [4] was 15.7 µM (active) and 17 µM (active), the outcome [5] was “inactive” and the AC50 [6] was 17.1 µM (active) and 18.2 µM (active). The outcome [7] was “inactive”, the AC50 [9] was 55.4 µM (active) and 6.99 µM (active) and the AC50 [10] was 8.21 µM (active) and 9.07 µM (active). For the same molecule, the outcome [11] was “inactive”, the outcome [12] was “inactive” and the AC50 [13] was 30 µM (active). The outcome [13] was “inactive”, the AC50 [14] was 18.2 µM (active) and the outcome [14] was “inactive”. The outcome [15] was “inactive”, the AC50 [16] was 26.3 µM (active) and 25.9 µM (active) and the AC50 [17] was 45.3 µM (active) and 39.4 µM (active).

For `FC(F)(F)C(F)(F)C(F)(F)C(F)(F)C(F)(F)C(F)(F)CC1CO1` (stereo not drawn), the outcome [1] was “inactive”, the outcome [2] was “inactive” and the outcome [3] was “inactive”. For the same molecule, the outcome [4] was “inactive”, the outcome [5] was “inactive” and the outcome [6] was “inactive”. For the same molecule, the outcome [7] was “inactive”, the outcome [18] was “inactive” and the outcome [8] was “inactive”. The outcome [9] was “inactive”, the outcome [10] was “inactive” and the outcome [11] was “inactive”. The outcome [12] was “inactive”, the outcome [13] was “inactive” and the outcome [14] was “inactive”. For the same molecule, the outcome [15] was “inactive”, the outcome [16] was “inactive” and the outcome [17] was “inactive”.

In the case of `OCC(F)(F)C(F)(F)C(F)(F)C(F)F`, the outcome [1] is reported as “inactive”, the outcome [2] is reported as “inactive” and the outcome [3] is reported as “inactive”. The AC50 [4] was 5.95 µM (active), the outcome [4] was “inactive” and the outcome [5] was “inactive”. For the same molecule, the outcome [6] was “inactive”, the outcome [18] was “inactive” and the outcome [9] was “inactive”. The outcome [10] was “inactive”, the outcome [11] was “inactive” and the outcome [12] was “inactive”. For the same molecule, the outcome [13] was “inactive”, the outcome [14] was “inactive” and the outcome [15] was “inactive”. The outcome [16] was “inactive” and the outcome [17] was “inactive”.

With `C=CC(F)(F)C(F)(F)C(F)(F)C(F)(F)C(F)(F)C(F)(F)C(F)(F)C(F)(F)C=C` the outcome [1] was “inactive”, the outcome [2] was “inactive” and the outcome [3] was “inactive”. For the same molecule, the outcome [4] was “inactive”, the outcome [5] was “inactive” and the outcome [6] was “inactive”. The outcome [7] was “inactive”, the outcome [8] was “inactive” and the outcome [9] was “inactive”. The outcome [10] was “inactive”, the outcome [11] was “inactive” and the outcome [12] was “inactive”. For the same molecule, the outcome [13] was “inactive”, the outcome [14] was “inactive” and the outcome [15] was “inactive”. The outcome [16] was “inactive” and the outcome [17] was “inactive”.

In the case of `CCCCCCCCC(F)(F)C(F)(F)C(F)(F)C(F)(F)C(F)(F)C(F)(F)F`, the outcome [1] is reported as “inactive”, the outcome [2] is reported as “inactive” and the outcome [19] is reported as “inactive”. The outcome [3] was “inactive”, the outcome [4] was “inactive” and the outcome [5] was “inactive”. The outcome [6] was “inactive”, the outcome [7] was “inactive” and the outcome [18] was “inactive”. The outcome [8] was “inactive”, the outcome [9] was “inactive” and the outcome [10] was “inactive”. The outcome [11] was “inactive”, the outcome [12] was “inactive” and the outcome [13] was “inactive”. The outcome [14] was “inactive”, the outcome [15] was “inactive” and the outcome [16] was “inactive”. The outcome [17] was “inactive”.

Reference: PubChem BioAssay (EPA / NIEHS)
